# Assay outcomes (PubChem)
# TRHR agonist: TRH receptor (human) agonism; TRHR cells, calcium flux fluo-8, FDSS agonist mode; activation, % at 2 µM; 360,000 tested, 0.18% active; AID 493084; also: 0% is about no effect
#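 In this calcium-flux screen, cells bearing human TRHR are dye-loaded with fluo-8, baselined for 10 cycles, then exposed to library compounds; positive kinetic calcium responses during the agonist phase mark hits, with TRH as control.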
# D1 agonist: agonists of human D1 dopamine receptor; 360,000 tested, 1% active; P21728; HEK293 T-REx D1 cells, calcium flux, agonist mode; activation, % at 2 µM; also: 0% is about no effect
# Target sequence (P21728 whole entry, looked up): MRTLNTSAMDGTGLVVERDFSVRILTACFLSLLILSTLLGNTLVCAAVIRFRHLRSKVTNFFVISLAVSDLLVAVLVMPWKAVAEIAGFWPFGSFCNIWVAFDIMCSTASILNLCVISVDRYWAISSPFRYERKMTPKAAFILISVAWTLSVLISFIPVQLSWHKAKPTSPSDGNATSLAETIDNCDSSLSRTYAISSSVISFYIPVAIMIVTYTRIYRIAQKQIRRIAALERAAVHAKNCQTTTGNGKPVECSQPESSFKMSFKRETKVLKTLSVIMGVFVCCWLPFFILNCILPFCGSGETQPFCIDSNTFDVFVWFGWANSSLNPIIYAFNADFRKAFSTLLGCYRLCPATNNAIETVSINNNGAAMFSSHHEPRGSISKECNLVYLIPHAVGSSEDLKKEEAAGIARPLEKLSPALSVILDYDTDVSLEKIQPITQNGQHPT
#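 Inducible HEK293 T-REx D1 cells, force-coupled to calcium signalling, were plated at 4000 cells/well with tetracycline and held overnight at 30 C. After no-wash calcium dye loading, compound-evoked calcium rise over 180 s flagged agonists.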
# D1 antagonist: blocks dopamine activation of the human D1 receptor. 360,000 tested, 3.2% active. P21728. HEK293 TREx D1 cells, calcium flux, dopamine EC80; hits give low values. activity change, negative = inhibition, % at 10 µM; in the data active = activity change below about -30%; also: % is scaled to controls: 0 for no effect and ±100 for the full control effect
#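 Tetracycline-induced HEK293 T-REx cells with force-coupled D1 receptor were loaded with a no-wash calcium dye. Compound was added after a 10 s baseline and read kinetically for 180 s; EC80 dopamine was then added and calcium flux followed another 180 s.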
# TRHR enhancer: TRH receptor (human) allosteric enhancement; enhancement, % at 2 µM; 360,000 tested, 0.66% active; TRHR cells, fluo-8 calcium fluorescence, EC20 TRH enhancement; AID 493056; P34981; in the data active = enhancement above about 30%; also: 0% is about no effect
#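 Enhancer read-out: after compound pinning and an initial kinetic agonist-mode read, an EC20 of TRH (10 nM final) was injected and fluo-8 calcium signal (Ex 480/Em 530) followed at 1 s/cycle for 100 cycles in TRHR-expressing cells.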
# D1 potentiator: potentiators of human D1 dopamine receptor. P21728. HEK293 TREx D1 cells, calcium flux, dopamine EC20 potentiation. potentiation, % at 10 µM. 360,000 tested, 0.036% active. AID 504651; in the data active = potentiation above about 30%; also: 0% is about no effect
# An asterisk follows results filed as active; / = no result given; ! = not active in a repeat. The list is not random: actives were taken first. Their share in the collection is about 4.7%. Rule as the data show it, unless noted: active = activation above about 30%; inactive = the rest.
SMILES,TRHR agonist,D1 agonist,D1 antagonist,TRHR enhancer,D1 potentiator
COC(=O)CSc1nc2c(cnn2-c2ccc(F)cc2)c(=O)[nH]1,0,1,-33*!,-9,-5
CC(C)Cn1c2c(c(=O)[nH]c1=O)C(C(F)(F)F)(C(F)(F)F)N=C(CCC1CCCCC1)N2,1,31*,0,5,8
Cc1cc(C)nc(/N=C(\N)Nc2ccc(OCc3ccccc3)cc2)n1,50*,102*,-38*,-3,1
CCOc1ccc(N2CC(C(=O)NC3CCCCCC3)CC2=O)cc1 (stereo unspecified),0,1,-15,3,1
CN(CC1COc2ccccc2O1)C(=O)c1cc(COc2c(F)cccc2F)on1 (stereo unspecified),1,18,-46*,0,-3
Cn1cccc1/C=N/n1c(-c2ccc(Cl)cc2)n[nH]c1=S,0,13,-6,3,4
COc1ccc(CN2CCC(N(CCc3ccccc3)Cc3ccccc3)CC2)c(OC)c1,0,9,-1,1,-3
O=C(COc1cccnc1[N+](=O)[O-])Nc1ccc(Cl)c(S(=O)(=O)N2CCOCC2)c1,0,3,-6,6,-9
Cc1ccc(Cl)cc1N1CCN(C(=O)Cn2ncc3c4ccccc4n(C)c3c2=O)CC1,0,0,-33*,-2,-3
Cc1csc(NC(=O)CSc2ncnc3ccccc23)n1,0,6,5,-3,-3
O=c1oc2cc(O)ccc2cc1-c1nc(-c2ccc(Cl)c(Cl)c2)cs1,19,46*,7,2,3
O=C(CCS(=O)(=O)c1cccc2nonc12)Nc1c(F)cccc1F,0,1,0,6,1
Cc1cccc(N(C(=O)c2csnn2)C(C(=O)NC2CCCC2)c2ccncc2)c1 (stereo unspecified),-1,0,6,20,-3
Cc1ccc(S(=O)(=O)N2CCOCC2)cc1C(=O)Nc1ccc(C(N)=O)cc1,1,3,-32*,0,-10
Cc1ccc(C(=O)N2CCNC(=O)C2CC(=O)Nc2ccc(F)cc2)cc1C (stereo unspecified),-1,2,2,-3,-5
Cc1ccc(NC(=O)C(Cc2ccccc2)NS(=O)(=O)c2cccs2)cc1Cl (stereo unspecified),2,6,-42*,6,0
O=C(NCCc1ccc2c(c1)OCCO2)c1cc(S(=O)(=O)N2CCCC2)ccc1Cl,0,16,-32*,2,-6
CCCSc1nc2c(c(=O)[nH]1)C(c1ccc(F)cc1F)CC(=O)N2 (stereo unspecified),0,37*,-1,-10,2
O=C(NC1CCCCCC1)C1CCN(S(=O)(=O)c2ccc(F)cc2)CC1,0,2,-4,-3,4
Cc1ccc(NC(=O)COC(=O)Cc2c[nH]c3ccccc23)cc1F,0,9,-20,8,-3
COC(=O)C1=C(C)N(Cc2ccccc2)C(=NCC(C)C)N[C@H]1c1ccccc1,0,40*!,2,-7,-5
COc1ccc(-c2cc(=O)n(CCC#N)[nH]2)cc1,0,-1,-4,3,6
CCCN(CCC)C(=O)Cn1c(=O)n(CCCCC(=O)NC2CCCC2)c(=O)c2ccccc21,0,4,-5,-3,-2
CC(=O)c1ccc(C(=O)Nc2sc3c(c2C(N)=O)CCN(Cc2ccccc2)C3)cc1,13,63*,-8,-3,-8
COc1ccc(CCNC(=O)CN2C(=O)NC3(CCOc4ccccc43)C2=O)cc1 (stereo unspecified),0,0,7,-8,-1
O=C(NC1CCCc2c1cnn2-c1ccc(F)cc1F)c1csnn1 (stereo unspecified),-1,2,-31*,-4,-2
CCCCSCCCNC(=O)C1CCC(CNS(=O)(=O)c2c(C)cc(C)cc2C)CC1 (stereo unspecified),1,12,1,13,-3
COc1ccc(OCC(=O)N/N=C2/C=C(C)CC2)cc1,0,0,12,33*,-3
O=C1CN(C(=O)c2ccc(S(=O)(=O)N3CCCCC3)cc2)C(c2ccc(F)cc2)c2cc(Br)ccc2N1 (stereo unspecified),2,4,5,-2,1
